Here are results for three sequences from article PMC8384837, “Expanding the binding specificity for RNA recognition by a PUF domain”.

The first test deals with PUM1 PUF domain R4-SRV (Homo sapiens, UniProt Q14671 828-1176, N971S;H972R;Q975V). In words: yeast three-hybrid, YBZ-1, SC-Leu-His + 0.5 mM 3-AT, 4 days. As to conditions: tags: N-Gal4 AD-HA kept; label: inside an RPR1-promoter hybrid RNA with tandem MS2 sites; ssRNA. In outline:
(§1)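 Pumilio-1 PUF domain libraries, randomized at the three base-contacting residues of each repeat, were co-expressed with matching RNA elements from a centromeric plasmid in strain YBZ-1, which carries a LexA–MS2 coat fusion and a HIS3 reporter. Transformants grew for four days on SC-Leu (input) or on SC-Leu-His + 0.5 mM 3-AT (selection), and the repeat regions were PCR-amplified and Illumina-sequenced. The interaction score is the log change in variant frequency from input to selection. That logarithm is base 2, with a pseudocount of 1 where a variant was absent.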
With “GGCUAGAACUAGUGGAUCCCCCGGCGCCCGGCGGCUCGAGCCCGGGUAAGUGUACAUAGUCUGCAUGCCGCCGGGCGCCAUGCCUGCAGGUCGACUCUAGAAAACAUG”, the binding signal was 0.98 log2 enrichment (interaction score).
The same measure, in the same setting: as for “GGCUAGAACUAGUGGAUCCCCCGGCGCCCGGCGGCUCGAGCCCGGGUAAGUGUAAAUAGUCUGCAUGCCGCCGGGCGCCAUGCCUGCAGGUCGACUCUAGAAAACAUG”, the figure is 3.51 log2 enrichment (interaction score); as for “GGCUAGAACUAGUGGAUCCCCCGGCGCCCGGCGGCUCGAGCCCGGGUAAGUGUAUAUAGUCUGCAUGCCGCCGGGCGCCAUGCCUGCAGGUCGACUCUAGAAAACAUG”, 1.19 log2 enrichment (interaction score).

The target in another test is PUM1 PUF domain R4-FGA (Homo sapiens, UniProt Q14671 828-1176, N971F;H972G;Q975A). The description is as above. As to conditions: tags: N-Gal4 AD-HA kept; label: inside an RPR1-promoter hybrid RNA with tandem MS2 sites; ssRNA. In outline: as §1
On to “GGCUAGAACUAGUGGAUCCCCCGGCGCCCGGCGGCUCGAGCCCGGGUAAGUGUACAUAGUCUGCAUGCCGCCGGGCGCCAUGCCUGCAGGUCGACUCUAGAAAACAUG”, for which the binding signal was 3.23 log2 enrichment (interaction score).
With “GGCUAGAACUAGUGGAUCCCCCGGCGCCCGGCGGCUCGAGCCCGGGUAAGUGUAAAUAGUCUGCAUGCCGCCGGGCGCCAUGCCUGCAGGUCGACUCUAGAAAACAUG”, the binding signal is 1.37 log2 enrichment (interaction score).
Take “GGCUAGAACUAGUGGAUCCCCCGGCGCCCGGCGGCUCGAGCCCGGGUAAGUGUAUAUAGUCUGCAUGCCGCCGGGCGCCAUGCCUGCAGGUCGACUCUAGAAAACAUG”: the binding signal is 2.95 log2 enrichment (interaction score).
